According to PubChem BioAssay (Tox21):
Inconclusive results are not listed. A call without a number means that no potency is given here. Calls of active or inactive are those of the source. Unless noted, the call rests on the fitted dose curve. Where a SMILES comes first, the peptide text is derived from it. [ ]: non-standard residue; d: D form. pGlu = O=C1CC[C@@H](C(=O)O)N1

Assay: qHTS assay to identify small molecule agonists of the hypoxia (HIF-1) signaling pathway - cell viability counter screen (AID 1224844); further: nearly all actives have a fitted effect of over 50% in size
Conditions: HRE-bla ME-180 viability, CellTiter-Glo luminescence, 17 h; series mostly up to 76.8 µM
Outline: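 Luminescent ATP content (CellTiter-Glo, 30 min, room temperature) served as the viability measure in HRE-bla ME-180 cells exposed to compounds for 17 hrs in low-serum medium (0.5% dialyzed FBS).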

| Compound | Potency | activity change, negative = cytotoxicity |
| --- | --- | --- |
| O=S(=O)(O)c1cc(O)c(O)c(S(=O)(=O)O)c1 | inactive | – |
| CCC1C(=O)OCC1Cc1cncn1C (stereo unspecified) | inactive | – |
| C[C@H]1[C@H](NC(=O)/C(=N/OC(C)(C)C(=O)O)c2csc(N)n2)C(=O)N1S(=O)(=O)O (stereo in doubt) | inactive | – |
| Nc1ccn([C@@H]2O[C@H](CO)[C@@H](O)C2O)c(=O)n1 (stereo partly specified) | inactive | – |
| CC1=NN(c2cc(S(=O)(=O)O)ccc2Cl)C(=O)C1N=Nc1ccccc1 (stereo unspecified) | inactive | – |
| O=S(=O)(O)c1cccc(S(=O)(=O)O)c1 | inactive | – |
| CCN[C@H]1C[C@H](C)S(=O)(=O)c2sc(S(N)(=O)=O)cc21 | inactive | – |
| NCCCC(N)(C(=O)O)C(F)F (stereo unspecified) | inactive | – |
| CCC(C(=O)NC(=O)NC(C)=O)c1ccccc1 (stereo unspecified) | inactive | – |
| CC(C)NNC(=O)c1ccncc1 | inactive | – |
| NCCCC[C@H](N[C@@H](CCc1ccccc1)C(=O)O)C(=O)N1CCC[C@H]1C(=O)O | inactive | – |
| CC1=CC(=O)[C@H]2C[C@@H]1C2(C)C | inactive | – |
| CN(C)C(=O)Oc1cccc([N+](C)(C)C)c1 | inactive | – |
| CC[C@H]1OC(=O)[C@H](C)[C@@H](O[C@H]2C[C@@](C)(OC)[C@@H](O)[C@H](C)O2)[C@H](C)[C@@H](O[C@@H]2O[C@H](C)C[C@H](N(C)C)[C@H]2O)[C@](C)(OC)C[C@@H](C)C(=O)[C@H](C)[C@@H](O)[C@]1(C)O | inactive | – |
| COC(=O)C1=C(C)NC(C)=C(C(=O)OC(C)C)C1c1cccc2nonc12 (stereo unspecified) | inactive | – |
| CCCCCCCCCCCCCCC(=O)O | inactive | – |
| CN1CCC(=C2c3ccccc3CCc3cccnc32)CC1 | inactive | – |
| CCOc1ccccc1OCC | inactive | – |
| CCCc1ncc(C[n+]2ccccc2C)c(N)n1 | inactive | – |

| Compound | Potency | activity change, negative = cytotoxicity |
| --- | --- | --- |
| CCOC(=O)c1cnc2c(cnn2CC)c1NN=C(C)C | inactive | – |
| CC(C(=O)O)c1cccc(Oc2ccccc2)c1 (stereo unspecified) | inactive | – |
| CCNC(=O)[C@@H]1CCCN1C(=O)[C@H](CCCN=C(N)N)NC(=O)[C@H](CC(C)C)NC(=O)CNC(=O)[C@H](Cc1ccc(O)cc1)NC(=O)[C@H](CO)NC(=O)[C@H](Cc1c[nH]c2ccccc12)NC(=O)[C@H](Cc1cnc[nH]1)NC(=O)[C@@H]1CCC(=O)N1 ([pGlu]HWSYGLRP-NHEt) | inactive | – |
| C[N+]1(C)[C@@H]2CC(OC(=O)[C@H](CO)c3ccccc3)C[C@H]1[C@@H]1O[C@@H]12 (stereo partly specified) | inactive | – |
| CC[N+](C)(CC)CCOC(=O)C1c2ccccc2Oc2ccccc21 | inactive | – |
| C[C@H]1C[C@H]2[C@@H]3CCC4=CC(=O)C=C[C@]4(C)[C@H]3C(=O)C[C@]2(C)[C@@]1(O)C(=O)CO | inactive | – |
| CCC(C)(CN(C)C)OC(=O)c1ccccc1 (stereo unspecified) | inactive | – |
| CN1CCN(c2cc3c(nn2)Oc2ccccc2N3C)CC1 | – | 1.97% [at 15.8 µM] (inactive) |
| OCCCCCO | inactive | – |
| CCN[C@@H]1C[C@H](N)[C@@H](OC2OC(CN)=CCC2N)[C@H](O)[C@H]1O[C@H]1OC[C@](C)(O)[C@H](NC)[C@H]1O (stereo partly specified) | – | 3.33% [at 0.29 µM] (inactive) |
| C[N+](C)(C)CCCCCCCCCC[N+](C)(C)C | inactive | – |
| Nc1c2c(nc3c1CCC3)CCCC2 | inactive | – |
| CCOCC(C)O (stereo unspecified) | inactive | – |
| CC[N+](CC)(CC)CCOc1cccc(OCC[N+](CC)(CC)CC)c1OCC[N+](CC)(CC)CC | inactive | – |
| CCCCN1C=CN(C)C1 | – | -14.8% [at 15.8 µM] (inactive) |
| COc1cc(-c2ccc(=O)[nH]n2)ccc1OC(F)F | inactive | – |
| C=CCCC(=O)O | inactive | – |
| CC(C#N)(CCC(=O)O)N=NC(C)(C#N)CCC(=O)O (stereo unspecified) | inactive | – |
| CN(C)CCCCCCN(C)C | inactive | – |

Assay: qHTS assay to identify small molecule agonists of H2AX (AID 1224845; active means well fitted activation curve with a large enough effect in the signal ratio in the repeat runs, not every such curve was filed as active; the % refers to the signal ratio)
Conditions: CHO-K1 phospho-H2AX Ser139 HTRF, 3 h; series mostly up to 154 µM
Outline: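 Wild-type CHO-K1 cells, plated overnight, exposed 3hr at 37C to 15 concentrations (0.76% DMSO final). Lysed, then HTRF anti-pH2AX (S139) cryptate and anti-H2AX-d2 antibodies, 24 hr room temperature; 665/620 nm emission read.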

| Compound | Potency | activation (H2AX phosphorylation) |
| --- | --- | --- |
| CCC1C(=O)OCC1Cc1cncn1C (stereo unspecified) | inactive | – |
| C[C@H]1[C@H](NC(=O)/C(=N/OC(C)(C)C(=O)O)c2csc(N)n2)C(=O)N1S(=O)(=O)O (stereo in doubt) | inactive | – |
| CCN[C@H]1C[C@H](C)S(=O)(=O)c2sc(S(N)(=O)=O)cc21 | inactive | – |
| NCCCC(N)(C(=O)O)C(F)F (stereo unspecified) | inactive | – |
| CC(C)NNC(=O)c1ccncc1 | inactive | – |
| NCCCC[C@H](N[C@@H](CCc1ccccc1)C(=O)O)C(=O)N1CCC[C@H]1C(=O)O | inactive | – |
| CN(C)C(=O)Oc1cccc([N+](C)(C)C)c1 | inactive | – |
| COC(=O)C1=C(C)NC(C)=C(C(=O)OC(C)C)C1c1cccc2nonc12 (stereo unspecified) | inactive | – |
| CCCc1ncc(C[n+]2ccccc2C)c(N)n1 | inactive | – |
| CCOC(=O)c1cnc2c(cnn2CC)c1NN=C(C)C | inactive | – |
| CC(C(=O)O)c1cccc(Oc2ccccc2)c1 (stereo unspecified) | inactive | – |
| C[N+]1(C)[C@@H]2CC(OC(=O)[C@H](CO)c3ccccc3)C[C@H]1[C@@H]1O[C@@H]12 (stereo partly specified) | inactive | – |
| CC[N+](C)(CC)CCOC(=O)C1c2ccccc2Oc2ccccc21 | inactive | – |
| CCC(C)(CN(C)C)OC(=O)c1ccccc1 (stereo unspecified) | inactive | – |
| CCN[C@@H]1C[C@H](N)[C@@H](OC2OC(CN)=CCC2N)[C@H](O)[C@H]1O[C@H]1OC[C@](C)(O)[C@H](NC)[C@H]1O (stereo partly specified) | – | -3.19% [at 0.582 µM] (inactive) |
| C[N+](C)(C)CCCCCCCCCC[N+](C)(C)C | inactive | – |
| CC[N+](CC)(CC)CCOc1cccc(OCC[N+](CC)(CC)CC)c1OCC[N+](CC)(CC)CC | inactive | – |
| COc1cc(-c2ccc(=O)[nH]n2)ccc1OC(F)F | inactive | – |
